Growth data for 40 compounds are collected here from PubChem BioAssay (NCI).

Compounds without any hit were thinned out: in the full panel of roughly 83,000, 20% have a hit.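 Results are percent growth after 48 hours of single-concentration exposure. 100 means growth as in untreated cells, lower positive values show inhibition; negative values down to -100 show cell death.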 A number with no mark means an inactive call. The source made the active and inactive calls. The calls were made as follows: active = growth percent below 10; inactive = the rest.

The subject of this experiment is HL-60(TB) leukemia. The experiment is described as follows: NCI-60 one-dose screen, 48 h (100 = growth as untreated, 0 = no growth, -100 = all killed). The note with it: 10 µM unless noted.
As to `CC1=C/C(=C(\c2cc(C)c(O)c(C(=O)O)c2)c2c(Cl)cccc2Cl)C=C(C(=O)O)C1=O`, the growth was 106%.

With `COc1ccc(CNc2nccnn2)cc1`, the growth is 69.9%. Under `Cc1cc(Nc2cc(N3CCN(C)CC3)nc(Sc3ccc(NC(=O)C4CC4)cc3)n2)n[nH]1` stands 11.2%; under `CCC(c1ccccc1)c1noc(CCN(CC)CC)n1` (stereo not given), 77.3%. With `O=C(Cn1c2ccccc2c2ccncc21)N/N=C/c1c[nH]c2ccccc12` the figure was 74.5%; with `Cc1cc(C(=C2C=CC(=Nc3ccccc3)C=C2)c2ccc(Nc3ccccc3)cc2)ccc1N`, 5.66% (active). `Nc1nnc2cc(F)ccc2n1`: the growth is 107%. Under `O=C1c2ccccc2C(=O)c2c1cc1c(c2[N+](=O)[O-])OCO1` stands 7.66% (active); under `Cc1nc(Nc2ccc(Cl)cc2)c2cnn(-c3ccccc3)c2n1`, 102%. With `Cn1c(I)c(C#C[Si](C)(C)C)c(=O)[nH]c1=O` the figure was -67.8% (active); with `CCN(CC)CCN(CCN(CC)CC)c1ccccc1`, 87.9%. In the case of `CCN(CC)C(=O)C1=C(C)NC(=O)NC1c1ccc2c(c1)OCO2` (stereo not given), the growth was 101%. Under `Cc1ncc(C(=O)Nc2ccc(CN3CCN(C)CC3)c(C(F)(F)F)c2)cc1C#Cc1ccc(N)nc1` stands 17.6%. With `O=C(Nc1ccccc1)Nc1ccccc1CNc1nc(Nc2ccc(OCCN3CCCC3)cc2)ncc1Cl` the figure was -31.2% (active); with `COc1cccc2c1O/C(=C\c1c([N+](=O)[O-])ncn1C)C2=O`, 95.8%. In the case of `C=C1C(=O)O[C@H]2[C@H]1CC/C(Cn1cc(Cc3c[nH]c4ccccc34)nn1)=C\CC[C@@]1(C)O[C@@H]21`, the growth is -49.1% (active). Turning to `COc1cc2c(cc1OCCCN1CCN(C(=S)SCCC(C#N)(c3ccccc3)c3ccccc3)CC1)N=C[C@@H]1CCCN1C2=O`, the growth was 0.178% (active).

For the compound `CC(=O)Oc1cc2ccccc2cc1C(C)C`, the growth was 103%.

In the case of `COc1ccc(/C=C2\Oc3cc(OCCCN4CCCCC4)ccc3C2=O)cc1OC`, the growth was 99.9%. For the compound `CCN1C(=O)N(CC)C2C1NN=C1SCC(=O)N12` (stereo not given), the growth is 99.1%.

`C=CC(=O)Nc1cccc(Nc2nc(SC)nc(-c3cccc([N+](=O)[O-])c3)c2C#N)c1`: the growth was 63.4%. As for `CN(C)CC(C)(CN(C)C)C(=O)/C=C/c1c(Cl)cccc1Cl`, the growth is -5.28% (active). With `CCOC(=O)c1nn(-c2ccc(S(N)(=O)=O)cc2)c2nc(C)cc(=O)n12` the figure was 101%; with `CCOC(=O)CC1CSC(Nc2ccccc2)=N1` (stereo not given), 102%; with `C/C(Cc1ccc(Cl)cc1)=C(\c1ccc(OCCN2CCCCCC2)cc1)c1ccc(OC(=O)c2ccccc2)cc1`, 23.1%.

In the case of `CNC(=O)c1cc(Oc2ccc(NC(=O)c3nc(S(C)(=O)=O)n(C)c3-c3ccc(F)cc3)cc2)ccn1`, the growth was 69.8%. On to `Cc1cc(C)cc(NC(=O)Cn2nncc2CN2C(=O)CSC2=O)c1`, for which the growth is 97.9%. With `NS(=O)(=O)c1ccc(C(=O)N/N=C(\CS(=O)(=O)c2ccccc2)c2cc3cc(Br)ccc3o2)cc1` the figure was 115%; with `CC(C)=CCC[C@](C)(O)[C@H]1CC[C@]2(C)[C@@H]1CC[C@@H]1[C@@]3(C)C/C(=C/c4ccc(Br)cc4)C(=O)C(C)(C)[C@@H]3CC[C@]12C`, 92.9%. `Cc1cc(OCCO)cc(C)c1Cl`: the growth is 100%. Under `C[C@H]1[C@H](C)CC[C@]2(COC(=O)CCC(=O)O)CC[C@]3(C)C(=CC[C@@H]4[C@@]5(C)CCCNC(C)(C)[C@@H]5CC[C@]43C)[C@H]12` stands 49.3% [100 µM]. Under `Nc1ccc(Sc2ccc([N+](=O)[O-])c3nonc23)cc1` stands 42.8%.

Turning to `COc1cccc(-c2nn(-c3ccccc3)cc2-c2ccnc(NCCCNS(=O)(=O)c3ccc(Cl)cc3)c2)c1`, the growth was 40%.

In the case of `CCc1c(C(=O)NCc2c(O)ccc3cccc(O)c23)[nH]c(C)c1C(C)=O`, the growth was 41.5%. For the compound `CC(C)c1ccc(C(=O)OCCCl)cc1`, the growth is 85.5%.

`CN1CCc2c(c3ccccc3c3ccccc23)C1`: the growth is 35.1%. Take `Cc1nn(-c2ccc([N+](=O)[O-])cc2)c2ncnc(NCCc3ccccc3)c12`: the growth was 65.9%. Under `Cn1cc(-c2csc(-c3cn(C(=O)OC(C)(C)C)c4ccccc34)n2)c2ccnc(Cl)c21` stands 67.5%; under `O=c1nc(NO)[nH]c(=O)n1Cc1ccccc1`, 105%; under `COc1cc(Nc2c3ccc(Cl)cc3nc3ccc(OC)cc23)c2ncccc2c1`, 49.5%.
